# From PubChem BioAssay (EPA / NIEHS)
# Records with an inconclusive call do not appear. Active and inactive are the calls of the source. Rule for the calls, unless noted: active = hit-call score of the fitted dose curve at least 0.9, where 1 is the maximum; inconclusive = response in the unintended direction; inactive = score below 0.9.
# Target: zebrafish Thyroid Hormone Receptor beta (TRb), thrb (gene 30607) (UniProt Q9PVE4)
# Assay: ATG_zfTRb_XSP2: Attagene TRANS-FACTORIAL Multi-Species (XSP1) HepG2 Assay for zebrafish Thyroid Hormone Receptor beta (TRb) (AID 2283836)
# Conditions: not given
# How it was run: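 Fluorescence of labelled reporter cDNA fragments, separated by capillary electrophoresis, gives mRNA induction from exogenous NR-Gal4 chimeras in transiently transfected HepG2 cells after 24 h dosing; 3 nM 6-alpha-fluorotestosterone and 1.5 nM norgestrel included in the run.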
# zebrafish Thyroid Hormone Receptor beta (TRb), thrb (gene 30607), sequence (Q9PVE4 whole entry, looked up): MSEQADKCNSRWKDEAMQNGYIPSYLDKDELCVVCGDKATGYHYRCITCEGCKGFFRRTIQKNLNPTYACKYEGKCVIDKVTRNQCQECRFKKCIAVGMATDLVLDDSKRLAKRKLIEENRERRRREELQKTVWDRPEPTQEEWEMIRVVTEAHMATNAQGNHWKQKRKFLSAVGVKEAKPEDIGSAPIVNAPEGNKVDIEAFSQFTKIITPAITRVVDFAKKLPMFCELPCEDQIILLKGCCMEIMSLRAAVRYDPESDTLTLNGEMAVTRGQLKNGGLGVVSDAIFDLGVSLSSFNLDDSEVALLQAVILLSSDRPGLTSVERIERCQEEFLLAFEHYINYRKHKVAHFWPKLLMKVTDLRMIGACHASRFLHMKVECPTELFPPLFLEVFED
row,SMILES,outcome
1,Clc1nc(Cl)c(Cl)c(Cl)c1Cl,inactive
2,O=P(OC(CCl)CCl)(OC(CCl)CCl)OC(CCl)CCl,inactive
3,Oc1ccc2c(c1)-c1ccccc1C2,inactive

# Target: frog Thyroid hormone Receptor alpha (TRa), thra-a (gene 397942) (UniProt P15204)
# Sequence (P15204 whole entry, looked up): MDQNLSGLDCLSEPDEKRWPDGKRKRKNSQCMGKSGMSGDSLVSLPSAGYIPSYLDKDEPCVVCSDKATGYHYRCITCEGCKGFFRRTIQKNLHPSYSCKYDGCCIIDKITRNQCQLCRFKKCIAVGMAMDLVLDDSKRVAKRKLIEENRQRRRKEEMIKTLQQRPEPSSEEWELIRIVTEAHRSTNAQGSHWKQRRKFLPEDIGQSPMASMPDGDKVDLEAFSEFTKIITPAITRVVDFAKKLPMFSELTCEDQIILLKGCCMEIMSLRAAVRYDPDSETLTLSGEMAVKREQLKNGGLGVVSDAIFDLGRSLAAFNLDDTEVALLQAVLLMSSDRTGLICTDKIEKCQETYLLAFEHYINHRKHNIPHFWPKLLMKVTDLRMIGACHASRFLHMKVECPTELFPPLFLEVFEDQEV
# Assay: ATG_frTRa_XSP2: Attagene TRANS-FACTORIAL Multi-Species (XSP2) HepG2 Assay for frog Thyroid hormone Receptor alpha (TRa) (AID 2283839)
# Conditions: not given
# How it was run: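 Chimeric frog TRα-GAL4 activity in human liver cells measures reporter transcript induction 24 h post-dose. Detection uses RT-PCR, HpaI-digested labelled products and fluorescence capillary electrophoresis; DMSO serves as negative control.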
row,SMILES,outcome
1,Clc1nc(Cl)c(Cl)c(Cl)c1Cl,inactive
2,O=P(OC(CCl)CCl)(OC(CCl)CCl)OC(CCl)CCl,inactive
3,Oc1ccc2c(c1)-c1ccccc1C2,inactive

# Target: human Thyroid hormone Receptor beta (TRb), THRB (gene 7068) (UniProt P10828)
# Sequence (P10828 whole entry, looked up): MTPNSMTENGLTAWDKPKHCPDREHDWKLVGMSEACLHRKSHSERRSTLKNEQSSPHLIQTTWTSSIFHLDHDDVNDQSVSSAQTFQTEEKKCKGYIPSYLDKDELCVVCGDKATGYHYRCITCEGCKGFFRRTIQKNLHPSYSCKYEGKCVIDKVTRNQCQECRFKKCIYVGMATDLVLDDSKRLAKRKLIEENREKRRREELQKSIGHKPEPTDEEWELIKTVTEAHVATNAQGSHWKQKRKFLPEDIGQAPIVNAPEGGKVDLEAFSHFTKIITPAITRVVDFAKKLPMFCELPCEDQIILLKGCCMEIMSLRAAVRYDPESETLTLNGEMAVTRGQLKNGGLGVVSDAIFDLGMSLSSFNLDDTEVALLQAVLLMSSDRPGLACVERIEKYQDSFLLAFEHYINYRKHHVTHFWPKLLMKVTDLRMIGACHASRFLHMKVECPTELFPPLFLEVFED
# Assay: ATG_hTRb_XSP2: Attagene TRANS-FACTORIAL Multi-Species (XSP2) HepG2 Assay for human Thyroid hormone Receptor beta (TRb) (AID 2283840);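 note: actives raise reporter mRNA so potency reflects agonist-like gain of signal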
# Conditions: not given
# How it was run: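 Gain-of-signal reporter transcription, referenced to DMSO, was measured in transiently transfected HepG2 after 24 h exposure; labeled RT-PCR products were resolved by capillary electrophoresis. Assay medium included 3 nM 6-alpha-fluorotestosterone and 1.5 nM norgestrel.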
row,SMILES,outcome
1,Clc1nc(Cl)c(Cl)c(Cl)c1Cl,inactive
2,O=P(OC(CCl)CCl)(OC(CCl)CCl)OC(CCl)CCl,inactive
3,Oc1ccc2c(c1)-c1ccccc1C2,inactive

# Test system: Sodium/Iodide Symporter (NIS), SLC5A5 (gene 6528)
# Assay: CPHEA_Stoker_NIS_Inhibition_RAIU: CPHEA's Radioactive Iodide Uptake (RAIU) Assay for Sodium/Iodide Symporter (NIS) Inhibition, Stoker and Laws Labs (AID 2283841)
# Conditions: not given
# How it was run: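 HEK293T cells stably expressing human NIS (hNIS-HEK293T-EPA) were exposed to test chemicals at 0.001–100uM (0.5% final DMSO) with 125I at a final 329pM in HBSS/10mM HEPES pH 7.4. After 2 hours at room temperature and ice-cold washes, intracellular 125I was counted as CPM and normalized to DMSO wells.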
SMILES,AC50,outcome
Fc1ccccc1[C@@H](F)COC1CCC(Nc2ncnc3[nH]ncc23)CC1 (some centres not stated),89.1 µM (active),–
COCCOc1cc2cc(C(=O)NC3CCN(C(C)C)CC3)n(CC(=O)Nc3ccc(Cl)cn3)c2cn1,–,inactive
O=C(CCCCCCCCc1cccnc1)N1CCC(C=C(c2ccccc2)c2ccccc2)CC1,–,inactive
CCOc1cccc(-n2cc(C(=O)N3CCN(c4cc(C(=O)O)c5ccccc5c4)CC3)nc2-c2ccc(C)cc2)c1,83.6 µM (active),–
Cc1[nH]cnc1C[C@H]1CCc2c(C)c3ccccc3n2C1=O,–,inactive
O=c1[nH]c2ccc(S(=O)CCN3CCC(Cc4ccc(F)cc4)CC3)cc2o1 (configuration not stated),–,inactive
O=C(OC[C@H]1O[C@@H](OC(=O)c2cc(O)c(O)c(OC(=O)c3cc(O)c(O)c(O)c3)c2)[C@H](OC(=O)c2cc(O)c(O)c(OC(=O)c3cc(O)c(O)c(O)c3)c2)[C@@H](OC(=O)c2cc(O)c(O)c(OC(=O)c3cc(O)c(O)c(O)c3)c2)[C@@H]1OC(=O)c1cc(O)c(O)c(OC(=O)c2cc(O)c(O)c(O)c2)c1)c1cc(O)c(O)c(OC(=O)c2cc(O)c(O)c(O)c2)c1,–,inactive
CN(C)c1ccc(Cc2ccc(N(C)C)cc2)cc1,–,inactive
CC(C)c1cccc(C(C)C)c1N1C(=O)c2ccc(O)cc2C1=O,–,inactive
Clc1nc(Cl)c(Cl)c(Cl)c1Cl,–,inactive
O=P(OC(CCl)CCl)(OC(CCl)CCl)OC(CCl)CCl,–,inactive
COc1cccc(-c2ccc(/C=C\CN3CCCCCC3)cc2Cl)c1,–,inactive
O=C(O)c1cc(N=Nc2ccc(S(=O)(=O)Nc3ccccn3)cc2)ccc1O,–,inactive
CCOC(=O)COc1ccc2c(c1)CC(NCC(O)c1cccc(Cl)c1)CC2 (configuration not stated),–,inactive

# Test system: not listed separately
# Assay: CPHEA_Stoker_NIS_Cytotoxicity: Cytotoxicity Assessment for CPHEA's Radioactive Iodide Uptake (RAIU) Assay for Sodium/Iodide Symporter (NIS) Inhibition, Stoker and Laws Labs (AID 2283897);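 for AC50: active means loss of ATP signal versus DMSO meaning cytotoxicity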
# Conditions: not given
# How it was run: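 hNIS-HEK293T-EPA human kidney cells were exposed for 2 hours at room temperature to test chemicals (0.001–100uM, 0.5% final DMSO) in HEPES-buffered HBSS, pH 7.4. Viability was read as ATP content by luciferase bioluminescence, loss of signal versus DMSO.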
SMILES,AC50,outcome
Fc1ccccc1[C@@H](F)COC1CCC(Nc2ncnc3[nH]ncc23)CC1 (some centres not stated),9.92 µM (active),–
COCCOc1cc2cc(C(=O)NC3CCN(C(C)C)CC3)n(CC(=O)Nc3ccc(Cl)cn3)c2cn1,–,inactive
Cn1c(=O)cc(Oc2ccc(F)cc2F)c2cnc(NCC(C)(C)O)nc21,–,inactive
O=C(CCCCCCCCc1cccnc1)N1CCC(C=C(c2ccccc2)c2ccccc2)CC1,–,inactive
CCCCCCc1ccc(O)cc1O,–,inactive
CCOc1cccc(-n2cc(C(=O)N3CCN(c4cc(C(=O)O)c5ccccc5c4)CC3)nc2-c2ccc(C)cc2)c1,6.27 µM (active),–
Cc1[nH]cnc1C[C@H]1CCc2c(C)c3ccccc3n2C1=O,–,inactive
COc1ccc(/C=C/S(=O)(=O)NC(=O)c2ccc(C)cc2Cl)cc1,–,inactive
O=C(O)c1cccc(N(Cc2cccnc2)c2ccc(OC(F)F)c(OC(F)F)c2)c1,–,inactive
O=c1[nH]c2ccc(S(=O)CCN3CCC(Cc4ccc(F)cc4)CC3)cc2o1 (configuration not stated),–,inactive
O=C(OC[C@H]1O[C@@H](OC(=O)c2cc(O)c(O)c(OC(=O)c3cc(O)c(O)c(O)c3)c2)[C@H](OC(=O)c2cc(O)c(O)c(OC(=O)c3cc(O)c(O)c(O)c3)c2)[C@@H](OC(=O)c2cc(O)c(O)c(OC(=O)c3cc(O)c(O)c(O)c3)c2)[C@@H]1OC(=O)c1cc(O)c(O)c(OC(=O)c2cc(O)c(O)c(O)c2)c1)c1cc(O)c(O)c(OC(=O)c2cc(O)c(O)c(O)c2)c1,–,inactive
CN(C)c1ccc(N=NS(=O)(=O)O)cc1,–,inactive
CN(C)c1ccc(Cc2ccc(N(C)C)cc2)cc1,–,inactive
CC(C)c1cccc(C(C)C)c1N1C(=O)c2ccc(O)cc2C1=O,–,inactive
CCOC(=O)c1ccc(C2CCC(NC[C@H](O)COc3ccc(O)c(NS(C)(=O)=O)c3)CC2)cc1 (some centres not stated),–,inactive
CC(C)(O)c1coc(S(=O)(=O)NC(=O)Nc2c3c(cc4c2CCC4)CCC3)c1,–,inactive
Clc1nc(Cl)c(Cl)c(Cl)c1Cl,–,inactive
O=P(OC(CCl)CCl)(OC(CCl)CCl)OC(CCl)CCl,–,inactive
COc1cccc(-c2ccc(/C=C\CN3CCCCCC3)cc2Cl)c1,–,inactive
O=C(O)c1cc(N=Nc2ccc(S(=O)(=O)Nc3ccccn3)cc2)ccc1O,–,inactive
CCOC(=O)COc1ccc2c(c1)CC(NCC(O)c1cccc(Cl)c1)CC2 (configuration not stated),–,inactive

# Read-out: not listed separately
# Assay: CEETOX_H295R_OHPREG_noMTC: CeeTox H295R High-throughput Steroidogenesis Assay for OH-Pregnenolone (OHPREG), maximum tolerated concentration (MTC) filtered results only (AID 2283912; active = hit-call score of the fitted dose curve at least 0.9, where 1 is the maximum; inactive = score below 0.9)
# Conditions: actives raise or lower the signal
# How it was run: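 H295R cells prestimulated 48 h with 10 uM forskolin, then exposed 48 h to compound (0.1% DMSO). 17alpha-hydroxypregnenolone in medium measured by MTBE extraction and HPLC-MS/MS; bidirectional fit vs DMSO, concentrations not MTT/MTC-filtered.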
SMILES,outcome,AC50
CC(C)=CCC/C(C)=C\CO,inactive,–
O=C(NS(=O)(=O)/C=C/c1ccccc1)c1ccc(F)cc1Cl,–,7.49 µM (active)
CCCCC(CC)COC(=O)c1ccc(C(=O)OCC(CC)CCCC)cc1 (configuration not stated),inactive,–
